This passage reports outcome results from PubChem BioAssay AID488789 (Broad Institute, 2010).

Molecules are shown by their SMILES. Entries with a potency or affinity are not part of this list. Results filed as inconclusive are left out. The source made the active and inactive calls.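 How the source made its calls: active means samples whose fitted half-maximal inhibition concentration is no more than ten times the top valid dose tested; inconclusive means flat response between -70 and -30, or invalid curve fit; inactive means flat within 30 of zero, potency above limit, or signal rising.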

This experiment deals with Trypsin (Sus scrofa) (UniProt P00761). Kind of experiment: porcine trypsin inhibitors, dose response, selectivity assay for Rce1 protease inhibitor project, biochemical, quenched peptide fluorescence, cherry-pick (AID 488789).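 Further: more negative means stronger trypsin inhibition.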 The note with it: quenched peptide cleavage fluorescence; series mostly up to 10 µM.
Sequence of Trypsin (Sus scrofa) (P00761 whole entry, looked up): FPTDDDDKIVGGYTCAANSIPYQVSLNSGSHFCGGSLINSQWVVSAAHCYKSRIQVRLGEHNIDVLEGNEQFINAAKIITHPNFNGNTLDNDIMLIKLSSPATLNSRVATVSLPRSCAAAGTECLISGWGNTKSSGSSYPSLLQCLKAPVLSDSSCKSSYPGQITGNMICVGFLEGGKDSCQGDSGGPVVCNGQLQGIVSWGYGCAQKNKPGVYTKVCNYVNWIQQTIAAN
`CN1CCN(c2ccc([N+](=O)[O-])c(Sc3nncn3C)c2)CC1`: the call was inactive.

In the case of `CN1CC(C(=O)c2ccc(Cl)cc2)C(c2ccc(Cl)cc2Cl)C1` (stereo not drawn), the compound was classed as inactive.

In the case of `CCOc1ccc(C2C(C#N)=C(N)Oc3c2c(=O)oc2ccccc32)cc1` (stereo not drawn), the outcome was inactive. The entry for `C=CCn1c(O)c(C(CC)=Nc2ccc(N(CC)CC)cc2)c(=O)[nH]c1=O` is “inactive”. With `C=CC[N+]1(C)CC[C@]23c4c5ccc(O)c4O[C@H]2C(=O)CC[C@@]3(O)[C@H]1C5` (stereo partly drawn), the outcome was inactive.

On to `c1ccc(CCCN2CCN(CCOC(c3ccccc3)c3ccccc3)CC2)cc1`, for which the outcome was inactive. For the compound `Cc1ccc(-c2cc(-c3ccccc3)cc(-c3ccccc3)[n+]2-c2ccccc2)cc1`, the outcome was inactive. With `CCOC(=O)[C@@H]1[C@H]2COc3ccc(Br)cc3[C@@H]2N2C(=O)N(c3cccc(C)c3)C(=O)[C@]12C`, the outcome was inactive. On to `O=[N+]([O-])c1ccc(C[n+]2c(-c3ccccc3)cc(-c3ccccc3)cc2-c2ccccc2)cc1`, for which the result was inactive. The entry for `Cc1nccc2c1[nH]c1ccccc12` is “inactive”; for `Clc1ccc(C[n+]2c(-c3ccccc3)cc(-c3ccccc3)cc2-c2ccccc2)cc1` it is “inactive”; for `CC(=O)OCC[N+](C)(C)C` it is “inactive”. For the compound `Cc1ccnc(-n2c(-c3ccco3)nc3ccccc3c2=O)c1`, the compound was called inactive.
